Pf growth 48h – inhibits P. falciparum growth in the first generation, 48 h | P. falciparum luciferase growth in erythrocytes, 48 h | Potency, µM (titrated, usually from 28.7 µM), inactives show at the top dose activity change, negative = inhibition, most hits filed as inhibitors | actives 5.9% (n = 310,000) | AID 504832; also: potency is read from the fitted curve at half-maximal effect
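In quantitative HTS format, infected erythrocytes bearing luciferase-reporter parasites were treated for a single generation at 37 C. Luminescence after adding detection reagent served as the growth measure.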
MARV entry inh – blocks Marburg virus binding to or entry into cells | Marburg virus pseudotyped entry inhibition, cell reporter | AID 540276 | Potency, µM (highest dose often 37.8 µM), without a hit: at the highest dose activity change, negative = inhibition, usual class: inhibitors | actives 1.8% (n = 300,000); calls by dose curve; tested in HEK293 cells; also: potency is read from the fitted curve at half-maximal effect
Pf growth 96h – P. falciparum growth inhibition at 96 hour, primary screen for plastid delayed-death inhibitors; P. falciparum luciferase reporter growth, 96 h; Potency, µM (series often up to 28.7 µM), without a hit: top-dose activity change, negative = inhibition, usual class: inhibitors; actives 6.9% (n = 320,000); AID 504834; also: potency is read from the fitted curve at half-maximal effect
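Plates of compound plus infected erythrocytes (2% hematocrit, 0.05% parasitemia final) incubate 96 hours, 37 C, 5% CO2. Detection reagent added; reduced luminescence from the parasites' luciferase reporter flags inhibition.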
LASV entry inh – inhibitors of Lassa virus binding or cell entry. Potency, µM (titrated, usually from 37.9 µM), for inactives: at the top dose activity change, negative = inhibition, hits mostly inhibitors. Lassa virus pseudotype entry inhibition, cell reporter. actives 1.2% (n = 300,000); calls by dose curve; tested in HEK293 cells; also: potency is read from the fitted curve at half-maximal effect; nearly all actives have a fitted effect of over 50% in size
HCV inh – inhibitors of hepatitis C virus infection; Huh7.5.1 HCVcc-Cre infection, luciferase reporter, 44 h; Potency, µM (series often up to 41.8 µM), inactives show top-dose activity change, negative = inhibition, hits mostly inhibitors; actives 3.4% (n = 340,000); also: potency is read from the fitted curve at half-maximal effect
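Antiviral activity was scored by luciferase reporter output from cells infected with HCVcc-Cre (~0.5 moi) in presence of compound, 44 h infection period, cells seeded 1,000/well 4 h prior.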
HCMV antiviral – human cytomegalovirus inhibition. HFF cells, HCMV-luciferase reporter, 72 h; stronger effect = lower value. activity change, negative = inhibition, % at 57.5 µM. actives 4.5% (n = 410,000); in the data active = activity change below about -60%; inconclusive = no clear call, values can overlap the other calls; inactive = above about -39%
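Two compound doses tested in HFFs infected with HCMV-luciferase, MOI 1 PFU/cell, 72 h at 37C. Lysate luminescence read with OneGlo; data normalized against buffer-only and 10uM Salinomycin inhibitor controls.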
* = called active by the depositor; i = inactive; u = inconclusive; x = no result given; [ ] = remark or other dose. The list is not random: actives were taken first. Their share in the collection is about 14%. Unless noted, calls follow the shape of the dose curve; as a rule, active = well fitted inhibition curve with a large enough effect; inconclusive = small, poorly fitted or top-dose-only effect, or another doubt; inactive = no such curve, though single readings can be large or run the other way. % is scaled to controls: 0 for no effect and ±100 for the full control effect.

SMILES	Pf growth 48h	MARV entry inh	Pf growth 96h	LASV entry inh	HCV inh	HCMV antiviral
CCCCNC(=O)c1ccc2c(c1)N(CC)C(=O)c1ccccc1S2(=O)=O	-20%	x	1.5µM*	x	u	0
CC(C)(C)OC(=O)NCCCC[C@H](NC(=O)c1nc[nH]c1C(=O)N1CCN(C(=O)OC(C)(C)C)CC1)C(=O)OC(C)(C)C	u	x	8.3µM*	x	-16%	-8
COc1cc2ccccc2cc1C(=O)Nc1cccc(-c2nc3cc(C)c(C)cc3o2)c1	x	x	x	u	x	23
COc1cc2c3nnc(-c4ccc(F)cc4)c-3cn(Cc3cccc(F)c3)c2cc1OC	0.59µM*	x	1µM*	x	u	x
Cc1nn(-c2ccc(F)cc2)c(C)c1/C=C/C(=O)N1CCNC(=O)C1	0%	x	u	x	5%	38
O=C1C(c2ccncc2)=C(O)c2ccccc21	132%	7.1µM*	-7%	7.9µM*	0%	67
Nc1nnnn1-c1cccc([N+](=O)[O-])c1	x	5%	x	5%	18%	11
C=CCSC1=N/C(=C\c2ccc3c(c2)OCO3)C(=O)S1	-2%	-29%	0.41µM*	-14%	-12%	-5
COc1ccc(NC(=O)CSc2nnc(NC(=O)Nc3ccccc3)s2)c(OC)c1	x	x	x	6%[46.1 µM]	x	48
COc1ccccc1C(NC(=O)C1CCN(CCc2ccc(Br)cc2)CC1)c1ccccn1 (stereo not drawn)	x	x	x	x	x	36
N#CCCn1cc(/C=C2\NC(=S)N(c3ccccc3)C2=O)c(-c2ccc(-c3ccccc3)cc2)n1	u	u	u	-10%	-30%	-4
CC1(C)Cc2c(c(N3CCOCC3)nc3sc(C(=O)Nc4ccc(Cl)cc4)c(N)c23)CO1	u	u	u	17%[46.1 µM]	4%	94
CCOC(=O)CN1C(=O)S/C(=C/c2ccc(C)o2)C1=O	18%	1%	10%	24%	11%	-5
COc1ccc(OC)c(CNc2ncc(-c3ccc(F)cc3)n2C)c1	u	x	15µM*	x	-9%	21
CS(=O)(=O)N(CC(=O)Nc1ccc(CC#N)cc1)c1ccc(C23CC4CC(CC(C4)C2)C3)cc1	10µM*	u	u	u	u	47
O=C(NCCc1ccc(Cl)cc1)C(=O)NCC(c1ccco1)S(=O)(=O)c1ccc(Cl)cc1 (stereo not drawn)	x	x	x	-20%[46.1 µM]	x	-81*
CC(C)C[C@H]1CNC(=S)N1CC1CCN(CCCCc2ccccc2)CC1	x	x	x	x	u	-10
O=C(CS(=O)(=O)c1cccc2nsnc12)Nc1ccc(F)cc1	x	x	x	9%[46.1 µM]	x	-3
COC(=O)C1=C(c2cccc(OCc3ccccc3)c2)C[C@@H]2CC[C@H]1N2C(=O)NCc1ccc(F)cc1	12µM*	x	9.3µM*	x	u	-35
CCc1nnc(NC(=O)c2nc(S(=O)(=O)Cc3cccc(C)c3)ncc2Cl)s1	-4%	u	35%	u	11µM*	-101*
COc1ccccc1NC(=O)Nc1ccc(-n2ccc(C(F)(F)F)n2)cc1	u	u	u	u	5.6µM*	-8
COc1cc(C(Nc2ccc(S(=O)(=O)NCC3CCCO3)cc2)C(=O)NC(C)(C)C)cc(OC)c1OC (stereo not drawn)	2.1µM*	-1%[46.1 µM]	u	13%	17%	0
CN1C[C@H](C(=O)N[C@]2(C)O[C@@]3(O)C4CCCN4C(=O)[C@H](Cc4ccccc4)N3C2=O)C[C@@H]2c3cccc4[nH]cc(c34)C[C@H]21 (stereo partly drawn)	x	1.1µM*	x	x	x	x
Clc1ccc(CSc2nnc(-c3ccccn3)n2Cc2cccs2)cc1Cl	x	x	x	x	x	2
C[C@@H]1CN([C@H](C)CO)C(=O)CCCn2nncc2CO[C@H]1CN(C)Cc1cccc(C(=O)O)c1	x	x	x	x	x	23
SMILES	Pf growth 48h	MARV entry inh	Pf growth 96h	LASV entry inh	HCV inh	HCMV antiviral
CCN(CC)CCNCC(=O)Nc1ccc(Cl)cc1C(=O)c1ccccc1	x	-21%	u	2%	-29%	30
CN(C)S(=O)(=O)c1cc(C(=O)NCCCn2ccc3ccccc32)ccc1Cl	x	12%	4.1µM*	-25%	-28%	9
COc1ccc(-c2oc3cc(OC)c(O)c(OC)c3c(=O)c2OC)cc1O	u	x	10µM*	x	8.9µM*	-37
Cc1cc(C)cc(NC(=O)C2CCCN(c3nnc(-n4c(C)ccc4C)s3)C2)c1 (stereo not drawn)	x	-9%[46.1 µM]	x	4%[46.1 µM]	x	-35
O=S1(=O)NC[C@]23C[C@H](c4ccc(F)cc4)[C@@H](C[C@@H]21)O3	-4%	x	u	x	11%	-102*
O=C(c1cnccn1)N1CC(=O)N2[C@H](C1)[C@@H](c1ccc(Br)cc1)[C@@H]2CO	x	x	x	x	x	-4
CCc1ccc(-n2nc(CO)c(C(=O)NC)n2)cc1	x	u	x	5%[46.1 µM]	x	21
CCN(CC)Cc1ccccc1CNC(=O)c1cccc(S(=O)(=O)Nc2ccc3c(c2)OCO3)c1	9.3µM*	x	u	x	u	-33
COC(=O)c1ccc(Cl)cc1NC(=O)N1CCC(CN2CCC(C)CC2)CC1	x	x	x	9%[46.1 µM]	x	-12
Cc1nn2c(N3CCCC3)cc(C(C)C)nc2c1-c1ccccc1	-6%	-3%	17%	6%	14µM*	-31
CC(C)C[C@H]1C(=O)N2CCC[C@H]2[C@]2(O)O[C@](NC(=O)C3C=C4c5cccc6[nH]c(Br)c(c56)C[C@H]4N(C)C3)(C(C)C)C(=O)N12 (stereo partly drawn)	x	x	x	x	u	-26
O=C(Nc1ccccc1N1CCOCC1)c1ccc(N2CCOCC2)c([N+](=O)[O-])c1	u	-3%[46.1 µM]	u	-21%[46.1 µM]	-29%	0
CCN(CC)Cc1ccc(NC(=O)c2sc3cc(Cl)ccc3c2Cl)cc1	u	u	u	u	u	-104*
Oc1ccc(F)c(CN2CCN(c3ncc(Cc4ccccc4)cn3)CC2)c1	x	x	x	x	x	24
O=C(NC12CC3CC(CC(C3)C1)C2)c1ccc([N+](=O)[O-])o1	5.2µM*	x	u	x	-5%	-70*
O=C(Nc1ccccc1N1CCOCC1)c1ccc([N+](=O)[O-])cc1	38%	9%	143%	-15%	2%	-101*
O=C(CCS(=O)(=O)c1cccc2nsnc12)NCc1ccccc1Cl	7%	u	9.3µM*	4%	6%	26
CC(=O)NC(Cc1ccc(N(CCCl)CCCl)cc1)C(=O)O (stereo not drawn)	-30%	u	u	-29%	1%	-25
CCOC(=O)c1ccc(Nc2nnc(C(C)(C)C)c(=O)[nH]2)cc1	5.2µM*	u	u	u	-16%	-32
CCOC(=O)c1ccccc1NC(=O)NCc1cccn1Cc1ccc(F)cc1	x	u	x	u	x	-11

Screening results: PubChem, National Center for Advancing Translational Sciences (NCATS)
